Screen size: about 39,000 compounds; about 3,300 (8.5%) were called active. This is one part of a sample in which actives are shown more often than they occur.

The test system of this assay is HepG2. Nature of the assay: cytotoxicity call (relative viability < 0.9). The conditions noted are these: 10 µM.
Turning to `COc1ccc(CN(C)C[C@@H]2OCCCC[C@H](C)Oc3ccc(NC(=O)Nc4ccccc4)cc3C(=O)N([C@@H](C)CO)C[C@@H]2C)cc1`, the cytotoxicity call was “inactive”.
Regarding `O=C(C[C@@H]1C[C@H]2c3cc(NS(=O)(=O)c4ccc(F)cc4)ccc3O[C@H]2[C@H](CO)O1)NCc1cccc(F)c1`, the cytotoxicity call was “inactive”.
For `CC(C)NC(=O)N(C)C[C@@H]1Oc2c(NS(=O)(=O)c3cccs3)cccc2C(=O)N([C@@H](C)CO)C[C@@H]1C`, the cytotoxicity call is “inactive”.
In the case of `CO[C@H]1/C=C\C=C(/C)C(=O)NC2=CC(=O)C=C(C2=O)[C@H](OC)[C@@H](C)C[C@H](OC)[C@H](O)[C@@H](C)/C=C(\C)[C@@H]1OC(N)=O`, the cytotoxicity call was “inactive”.
The result for `Fc1ccc(Nc2ncnc3sc(-c4ccccc4)cc23)cc1` reads “inactive”; that for `COc1ccc(CN(C)C[C@@H]2OCCCC[C@H](C)Oc3ccc(NC(=O)Nc4ccc(OC)cc4)cc3C(=O)N([C@H](C)CO)C[C@@H]2C)cc1`, “inactive”; that for `CC(C)NC(=O)N[C@@H]1C=C[C@@H](CC(=O)NCCCN(C)C)O[C@@H]1CO`, “inactive”.
The result for `Cc1ccc(S(=O)(=O)N(C)C[C@@H]2Oc3ccc(NC(=O)CCN4CCOCC4)cc3CC(=O)N([C@H](C)CO)C[C@@H]2C)cc1` reads “inactive”; that for `C[C@H](CO)N1C[C@H](C)[C@H](CN(C)C(=O)Nc2cccc(Cl)c2Cl)OCc2ccccc2-c2ccccc2C1=O`, “inactive”.
For the molecule `C[C@@H]1CCCCO[C@@H](CN(C)S(=O)(=O)c2ccc(Cl)cc2)[C@H](C)CN([C@@H](C)CO)C(=O)c2cc(NC(=O)Nc3ccc4c(c3)OCO4)ccc2O1`, the cytotoxicity call was “inactive”.
Take `C[C@@H]1CCCCO[C@H](CN(C)Cc2ccccc2)[C@@H](C)CN([C@@H](C)CO)C(=O)c2cc(NC(=O)Nc3ccc(F)cc3)ccc2O1`: the cytotoxicity call was “inactive”.
Turning to `C[C@@H]1CN([C@H](C)CO)C(=O)c2cccc(NC(=O)Nc3cccc4ccccc34)c2O[C@H]1CN(C)C(=O)Nc1ccc(C(F)(F)F)cc1`, the cytotoxicity call was “inactive”.
The result for `C[C@@H]1CN([C@H](C)CO)C(=O)c2cc(NS(=O)(=O)c3ccc(Cl)cc3)ccc2O[C@@H](C)CCCCO[C@@H]1CN(C)Cc1ccc(C(F)(F)F)cc1` reads “inactive”; that for `C[C@@H]1CN([C@H](C)CO)C(=O)c2cc(NS(C)(=O)=O)ccc2O[C@@H](C)CCCCO[C@H]1CN(C)Cc1ccc(Cl)c(Cl)c1`, “active”; that for `C[C@@H]1CN([C@@H](C)CO)C(=O)c2cc(NS(=O)(=O)c3cccs3)ccc2O[C@@H]1CN(C)S(=O)(=O)c1cccs1`, “inactive”.
For the molecule `C[C@@H]1CCCCO[C@@H](CN(C)Cc2ccc(C(=O)O)cc2)[C@H](C)CN([C@@H](C)CO)C(=O)c2cc(NS(=O)(=O)c3cccs3)ccc2O1`, the cytotoxicity call was “inactive”.
Regarding `CCc1nc2ccc(C(=O)NCc3ccc(OC)cc3)cn2c1N(CC)Cc1cccc(Br)c1`, the cytotoxicity call is “inactive”.
Turning to `COc1ccc(NC(=O)Nc2ccc3c(c2)C(=O)N([C@@H](C)CO)C[C@H](C)[C@@H](CN(C)S(=O)(=O)c2ccc(C)cc2)OCCCC[C@@H](C)O3)cc1`, the cytotoxicity call is “active”.
Turning to `CN1C(=O)c2cc(NC(=O)c3ccc(C(F)(F)F)cc3)ccc2OC[C@H]2O[C@H](CC(=O)NC3Cc4ccccc4C3)CC[C@@H]21`, the cytotoxicity call was “inactive”.
With `O=C(Nc1ccc(C(F)(F)F)cc1)Nc1ccc2c(c1)[C@H]1C[C@H](CC(=O)N3CCc4ccccc4C3)O[C@@H](CO)[C@H]1O2` the entry was “inactive”; with `C[C@@H]1CCCCO[C@H](CN(C)C(=O)Nc2ccc(C(F)(F)F)cc2)[C@@H](C)CN([C@@H](C)CO)C(=O)c2cc(NC(=O)c3ccccc3)ccc2O1`, “inactive”.
`Cn1c(=O)c2c(nc(SCSc3nc4c(c(=O)n(C)c(=O)n4C)n3C)n2C)n(C)c1=O`: the cytotoxicity call was “inactive”.
With `COc1ccc(S(=O)(=O)N2C[C@H](O)COC[C@H]3O[C@H](CC(=O)NCc4ccc(Cl)c(Cl)c4)CC[C@@H]32)cc1` the entry was “inactive”; with `C#CCN([C@H](/C=C/C1CC1)[C@@H](O)Cc1ccccc1)[C@@H](Cc1ccc(-n2cc(COc3ccccc3/C=C(C)/C=C/C(=O)NO)nn2)cc1)C(=O)OC`, “inactive”.
Take `C[C@H]1CCCCO[C@@H](CN(C)Cc2ccc(C(F)(F)F)cc2)[C@@H](C)CN([C@@H](C)CO)C(=O)c2cc(NS(=O)(=O)c3ccc(Cl)cc3)ccc2O1`: the cytotoxicity call is “inactive”.
As to `CCN1C[C@]23CN(C(=O)c4ccn[nH]4)C[C@@H](C[C@H]2S1(=O)=O)O3`, the cytotoxicity call is “inactive”.
As to `Cc1cc(C2CCCCC2)n(O)c(=O)c1.NCCO`, the cytotoxicity call was “active”.
In the case of `C[C@H](CO)N1C[C@H](C)[C@H](CN(C)CC2CC2)OCCCC[C@H](C)Oc2ccc(NC(=O)Nc3ccc(F)cc3)cc2C1=O`, the cytotoxicity call is “inactive”.
Take `Cc1noc(C)c1NC(=O)Nc1ccc2c(c1)C(=O)N([C@H](C)CO)C[C@@H](C)[C@H](CN(C)Cc1ccncc1)OCCCC[C@H](C)O2`: the cytotoxicity call is “inactive”.
As for `C[C@@H]1CCCCO[C@H](CN(C)Cc2ccc(C(=O)O)cc2)[C@@H](C)CN([C@H](C)CO)C(=O)c2cc(NC(=O)Nc3ccccc3)ccc2O1`, the cytotoxicity call was “inactive”.
As to `COc1ccc(NC(=O)Nc2ccc3c(c2)CC(=O)N([C@@H](C)CO)C[C@H](C)[C@@H](CN(C)C(=O)Nc2cccc4ccccc24)O3)cc1`, the cytotoxicity call is “inactive”.
As for `COc1ccc([C@H]([C@@H](O)Cc2ccccc2)N(C/C=C/[C@@H](O)c2ccccc2)[C@@H](Cc2ccccc2)C(OC)OC)cc1`, the cytotoxicity call was “inactive”.
As for `CC(=O)Nc1cc(C(C)C)c(C(C)C)cc1C(C)C`, the cytotoxicity call was “inactive”.
Regarding `C[C@H]1CCCCO[C@@H](CN(C)CC2CCCCC2)[C@@H](C)CN([C@@H](C)CO)C(=O)c2cc(NC(=O)Nc3ccc4c(c3)OCO4)ccc2O1`, the cytotoxicity call was “active”.
On to `COc1ccc(COC[C@@]23Oc4ccccc4[C@@H](NC(=S)N2C)[C@H]3CO[Si](C)(C)C(C)(C)C)cc1`, for which the cytotoxicity call is “active”.
Turning to `C[C@H]1CN([C@@H](C)CO)C(=O)Cc2cc(NS(=O)(=O)c3ccc(Cl)cc3)ccc2O[C@@H]1CN(C)Cc1ccc(Cl)c(Cl)c1`, the cytotoxicity call is “inactive”.
Take `COc1ccc2cc1Oc1ccc(cc1)C[C@H]1c3c(cc4c(c3Oc3cc5c(cc3OC)CCN(C)[C@@H]5C2)OCO4)CCN1C`: the cytotoxicity call was “inactive”.
Consider `O=C1CN(S(=O)(=O)Cc2ccccc2)C[C@@H]2[C@@H](c3ccc(C#Cc4ccc(F)cc4)cc3)[C@H](CO)N12`, for which the cytotoxicity call was “active”.
On to `C[C@@H]1CN([C@H](C)CO)C(=O)c2cccc(NC(=O)NC3CCCCC3)c2O[C@@H]1CN(C)C(=O)Nc1ccc(C(F)(F)F)cc1`, for which the cytotoxicity call is “inactive”.
For `CNCc1cc(C)nn1C`, the cytotoxicity call was “inactive”.
With `COc1ccc(S(=O)(=O)N(C)C[C@@H]2Oc3c(NC(=O)Nc4cccc5ccccc45)cccc3C(=O)N(C(C)C)C[C@H]2C)cc1` the entry was “inactive”; with `C=CCOC(=O)N(C)C[C@@H]1OCCCC[C@H](C)Oc2ccc(NC(=O)Nc3ccccc3)cc2C(=O)N([C@H](C)COC(=O)c2ccccc2)C[C@H]1C`, “inactive”.
